From PubChem BioAssay (Tox21)
Inconclusive results are not listed. The source made the active and inactive calls. Unless noted, calls follow the shape of the full dose curve.

Key:
[1] = Nuclear factor erythroid 2-related factor 2/antioxidant responsive element (Nrf2/ARE) small molecule agonists: qHTS cell viability counter screen in human keratinocytes (AID 1919968; active = well fitted curve in the direction sought with a large enough effect in the repeat runs; an effect the other way counts as inactive or inconclusive; also: nearly all actives have a fitted effect of over 55% in size)
Method in brief: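 Cells of the KeratinoSens line were plated at 1,500 per well and left for 5 h before compound transfer from DMSO stocks. After a 23 h incubation (37 C, 5% CO2), CellTiter-Fluor was added. Signal was taken as fluorescence intensity 1 h later.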

[2] = target: Gonadotropin-releasing hormone receptor (Homo sapiens) (UniProt P30968); assay: Human gonadotropin-releasing hormone receptor (GnRHR) small molecule agonists, calcium flux assay in GnRHR-HEK293 cells (AID 1920063); also: nearly all actives have a fitted effect of over 35% in size
Sequence of Gonadotropin-releasing hormone receptor (Homo sapiens) (P30968 whole entry, looked up): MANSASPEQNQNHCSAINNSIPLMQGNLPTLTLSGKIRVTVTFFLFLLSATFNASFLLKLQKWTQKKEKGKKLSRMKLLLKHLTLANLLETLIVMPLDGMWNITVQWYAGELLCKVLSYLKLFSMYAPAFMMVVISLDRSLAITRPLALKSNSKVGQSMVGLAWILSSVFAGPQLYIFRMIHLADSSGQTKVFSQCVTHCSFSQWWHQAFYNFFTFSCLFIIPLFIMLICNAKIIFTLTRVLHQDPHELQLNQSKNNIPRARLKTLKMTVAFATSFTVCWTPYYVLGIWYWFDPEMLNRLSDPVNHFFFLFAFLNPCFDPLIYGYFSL
Method in brief: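 Compounds dissolved in DMSO are pin-transferred onto dye-loaded GnRHR-HEK293 cells, which were seeded 18 h before at 37 C/5% CO2. Calcium signal is read as fluorescence intensity at 1 s intervals for 3 min.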

[3] = target: KiSS-1 receptor (Homo sapiens) (UniProt Q969F8); assay: Human kisspeptin (KISS1R) small molecule agonists, calcium flux assay in KISS1R-HEK293 cells (AID 1920064; active = well fitted curve in the direction sought with a large enough effect in the repeat runs; an effect the other way counts as inactive or inconclusive)
Sequence of KiSS-1 receptor (Homo sapiens) (Q969F8 whole entry, looked up): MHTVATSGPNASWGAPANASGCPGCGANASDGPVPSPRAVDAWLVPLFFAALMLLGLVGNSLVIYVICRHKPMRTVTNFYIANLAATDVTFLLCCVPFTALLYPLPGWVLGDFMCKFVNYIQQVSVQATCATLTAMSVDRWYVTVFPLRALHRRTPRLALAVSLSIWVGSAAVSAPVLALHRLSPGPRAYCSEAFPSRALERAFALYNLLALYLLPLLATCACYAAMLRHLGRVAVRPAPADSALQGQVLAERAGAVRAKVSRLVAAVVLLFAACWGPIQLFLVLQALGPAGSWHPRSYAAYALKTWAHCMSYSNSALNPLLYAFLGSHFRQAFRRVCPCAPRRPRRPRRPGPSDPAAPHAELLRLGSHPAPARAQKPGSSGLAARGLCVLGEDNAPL
Method in brief: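 Cell line: HEK293, stable human KISS1R. Dye loading 1 h at 37 C after 18 h culture. Read: kinetic fluorescence, 480/540 nm, 3 min at 1 s intervals.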

[4] = p53 small molecule agonists, cell-based qHTS assay with human liver microsomes (AID 1963577);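 also: p53 response element beta-lactamase reporter cells with liver microsomes plus NADPH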
Method in brief: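 Steps: plate p53RE-bla cells, incubate 5 h at 37 C; add compound in DMSO; add microsomes (0.5 mg/mL final) and NADPH (0.5 mg/mL final); incubate 16 h at 37 C; add LiveBLAzer, 2 h RT; read fluorescence.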

[5] = p53 small molecule agonists, cell-based qHTS assay with human liver microsomes: qHTS cell viability counter screen (AID 1963579); also: nearly all actives have a fitted effect of over 45% in size
Method in brief: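 After the 460/530 nm beta-lactamase read, CellTiter-Glo was added to the same wells and luminescence measured after 30 min at room temperature, giving viability of p53RE-bla cells treated 16 h with compounds plus microsomes and NADPH.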

[6] = p53 small molecule agonists, cell-based qHTS assay with rat liver microsomes: qHTS cell viability counter screen (AID 1963580); also: nearly all actives have a fitted effect of over 45% in size
Method in brief: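 Luminescent ATP readout (CellTiter-Glo, 30 min at room temperature) reports viability of p53RE-bla HCT-116 cells after 16 h at 37 C with test compounds under metabolic activation by rat liver microsomes and NADPH at 0.5 mg/mL final each.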

[7] = cAMP Responsive Elements (CRE) small molecule agonists, cell-based qHTS assay (AID 1963590)
Method in brief: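 HEK 293T cells stably bearing CRE-bla were plated at 2,000 cells per well and rested 18 h. Compounds, positive controls or DMSO were added for 3 h at 37 C. LiveBLAzer B/G substrate was then loaded for 2 h at room temperature.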

[8] = cAMP Responsive Elements (CRE) small molecule antagonists, cell-based qHTS assay (AID 1963591; active = well fitted inhibition curve with a large enough effect in the signal ratio in the repeat runs, not every such curve was filed as active; the % refers to the signal ratio)
Method in brief: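 First, CRE-bla HEK293T cells settled 18 h at 37 C. Next, compound and 0.25 uM final NKH477 were applied for 3 h. Last, LiveBLAzer B/G substrate was loaded for 2 h at room temperature.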

[9] = target: D(2) dopamine receptor (Homo sapiens) (UniProt P14416); assay: Dopamine D2 receptor (DRD2) small molecule agonists, cell-based qHTS assay (AID 1963594); also: nearly all actives have a fitted effect of over 35% in size
Sequence of D(2) dopamine receptor (Homo sapiens) (P14416 whole entry, looked up): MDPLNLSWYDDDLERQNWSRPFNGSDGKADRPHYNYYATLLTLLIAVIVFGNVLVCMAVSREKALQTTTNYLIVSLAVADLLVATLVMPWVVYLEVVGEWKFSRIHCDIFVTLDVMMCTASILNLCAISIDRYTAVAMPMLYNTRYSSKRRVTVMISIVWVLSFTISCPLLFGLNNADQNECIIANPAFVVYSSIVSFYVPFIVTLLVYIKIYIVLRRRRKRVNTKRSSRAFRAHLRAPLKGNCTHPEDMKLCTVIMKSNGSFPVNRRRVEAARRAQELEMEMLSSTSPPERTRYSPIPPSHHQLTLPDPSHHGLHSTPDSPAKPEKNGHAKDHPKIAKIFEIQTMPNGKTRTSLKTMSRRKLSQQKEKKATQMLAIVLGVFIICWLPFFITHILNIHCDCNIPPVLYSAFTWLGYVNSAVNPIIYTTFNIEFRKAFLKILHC
Method in brief: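 HEK293 cells stably expressing DRD2 were cultured 24 h at 37 C, then given Ro20-1724 (0.1 mM final) and compounds for 10 min at room temperature. NKH477 (200nM) was then added for 30 min. cAMP was read by HTRF.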

[10] = target: D(2) dopamine receptor (Homo sapiens) (UniProt P14416); assay: Dopamine D2 receptor (DRD2) small molecule antagonists, cell-based qHTS assay (AID 1963595; active = well fitted inhibition curve with a large enough effect in the signal ratio in the repeat runs, with a control signal flat; the % refers to the signal ratio)
Method in brief: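 Human DRD2 antagonist qHTS measuring cAMP by HTRF. The cells are exposed to compound for 10 min, then to NKH477 (200 nM) and quinpirole (12 nM) for 30 min at RT, with Ro20-1724 (0.1 mM) present throughout.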

[11] = G protein-coupled receptor (GPCR) small molecule agonists, calcium flux assay: HEK293 wild type cell line counter screen (AID 1920065)
Method in brief: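 Tox21 10K compounds, 15 concentrations each in triplicate, pin-transferred in DMSO onto dye-loaded cells; kinetic read at 480/540 nm for 3 min, 1 s intervals.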

[12] = p53 small molecule agonists, cell-based qHTS assay: qHTS cell viability counter screen (AID 1963581); also: nearly all actives have a fitted effect of over 45% in size
Method in brief: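 ATP content measured by luminescence in HCT-116 p53RE-bla cells treated 16 h at 37 C, same wells as the reporter screen.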

[13] = target: Beta-2 adrenergic receptor (Homo sapiens) (UniProt P07550); assay: Adrenergic beta2 receptor (ADRB2) small molecule antagonists, cell-based qHTS assay (AID 1963592); also: series mostly up to about 92 µM; nearly all actives have a fitted effect of over 50% in size
Sequence of Beta-2 adrenergic receptor (Homo sapiens) (P07550 whole entry, looked up): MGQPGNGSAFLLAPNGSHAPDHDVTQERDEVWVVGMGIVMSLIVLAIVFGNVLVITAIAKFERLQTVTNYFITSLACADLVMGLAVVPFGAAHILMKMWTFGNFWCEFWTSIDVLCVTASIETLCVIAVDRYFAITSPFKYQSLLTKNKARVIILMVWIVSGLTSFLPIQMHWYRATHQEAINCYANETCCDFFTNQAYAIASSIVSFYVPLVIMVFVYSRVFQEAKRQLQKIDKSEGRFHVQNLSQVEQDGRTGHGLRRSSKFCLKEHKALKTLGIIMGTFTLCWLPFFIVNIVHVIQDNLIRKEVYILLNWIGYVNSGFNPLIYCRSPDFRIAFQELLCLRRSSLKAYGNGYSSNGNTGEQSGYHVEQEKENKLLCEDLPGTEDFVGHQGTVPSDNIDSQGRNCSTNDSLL
Method in brief: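 Assay format: CHO-ADRB2 cells, 18-20hr seeding at 37C/5% CO2, then compound plus 1nM isoproterenol agonist mix for 0.5hr RT. Homogeneous time-resolved fluorescence cAMP detection after 1hr, expressed as 665/615 nm ratio.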

[14] = target: Beta-2 adrenergic receptor (Homo sapiens) (UniProt P07550); assay: Adrenergic beta2 receptor (ADRB2) small molecule agonists, cell-based qHTS assay (AID 1963593);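 also: CHO cells stably overexpressing human ADRB2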
Method in brief: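 CHO cells stably over-expressing ADRB2 were plated overnight at 37C, then dosed with compounds plus a stimulation mix containing 100uM IBMX and 25uM Ro-20-1724 for 0.5hr at room temperature. cAMP was measured by HTRF competition, 1hr.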

[15] = p53 small molecule agonists, cell-based qHTS assay with rat liver microsomes (AID 1963578)
Method in brief: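 Metabolic activation is supplied by rat liver microsomes with NADPH (each 0.5 mg/mL final). p53RE-bla cells incubate with compound 16 h at 37 C; reporter activity is measured by LiveBLAzer fluorescence.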

[16] = p53 small molecule agonists, cell-based qHTS assay (AID 1963582; active = well fitted activation curve with a large enough effect in the signal ratio in the repeat runs, not every such curve was filed as active; the % refers to the signal ratio)
Method in brief: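 16 h compound exposure (37 C) of p53 response element–bla cells, preceded by 5 h recovery at 37 C/5% CO2; read-out via LiveBLAzer B/G FRET substrate, 2 h RT, fluorescence intensity.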

[17] = target: 5-hydroxytryptamine receptor 2A (Homo sapiens) (UniProt P28223); assay: 5-hydroxytryptamine receptor 2A (HTR2A) small molecule antagonists, cell-based qHTS assay (AID 1963586); also: nearly all actives have a fitted effect of over 45% in size
Sequence of 5-hydroxytryptamine receptor 2A (Homo sapiens) (P28223 whole entry, looked up): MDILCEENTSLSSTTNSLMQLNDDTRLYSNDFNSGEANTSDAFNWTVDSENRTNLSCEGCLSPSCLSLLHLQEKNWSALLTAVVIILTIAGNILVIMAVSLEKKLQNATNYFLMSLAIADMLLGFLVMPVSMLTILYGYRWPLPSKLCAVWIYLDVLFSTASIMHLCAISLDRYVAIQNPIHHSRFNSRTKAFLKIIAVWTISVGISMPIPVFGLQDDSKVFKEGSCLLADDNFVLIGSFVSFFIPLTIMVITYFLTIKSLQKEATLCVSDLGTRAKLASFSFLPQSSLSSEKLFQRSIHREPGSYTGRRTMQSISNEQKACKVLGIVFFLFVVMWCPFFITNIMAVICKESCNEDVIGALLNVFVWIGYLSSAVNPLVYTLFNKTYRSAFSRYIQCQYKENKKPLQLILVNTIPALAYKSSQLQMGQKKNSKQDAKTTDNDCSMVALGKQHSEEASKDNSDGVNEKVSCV
Method in brief: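 CHO cells stably expressing human HTR2A were plated for 18 h at 37 C, then loaded with calcium dye for 1 h. Compounds were preincubated 5 min at room temperature before DOI (4 nM solution) was added. Kinetic fluorescence was read for 3 min.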

[18] = target: 5-hydroxytryptamine receptor 2A (Homo sapiens) (UniProt P28223); assay: 5-hydroxytryptamine receptor 2A (HTR2A) small molecule agonists, cell-based qHTS assay (AID 1963587); also: nearly all actives have a fitted effect of over 30% in size
Method in brief: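 HTR2A-CHO cells, plated 18 h at 37 C/5% CO2, dye-loaded 1 h at 37 C; compounds in DMSO added by pin tool (agonist mode). Intracellular calcium flux read as kinetic fluorescence on FDSS over 2 min at 1 s intervals.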

[19] = target: Muscarinic acetylcholine receptor M1 (Homo sapiens) (UniProt P11229); assay: Cholinergic receptor muscarinic 1 (CHRM1) small molecule antagonists, cell-based qHTS assay (AID 1963588); also: nearly all actives have a fitted effect of over 40% in size
Sequence of Muscarinic acetylcholine receptor M1 (Homo sapiens) (P11229 whole entry, looked up): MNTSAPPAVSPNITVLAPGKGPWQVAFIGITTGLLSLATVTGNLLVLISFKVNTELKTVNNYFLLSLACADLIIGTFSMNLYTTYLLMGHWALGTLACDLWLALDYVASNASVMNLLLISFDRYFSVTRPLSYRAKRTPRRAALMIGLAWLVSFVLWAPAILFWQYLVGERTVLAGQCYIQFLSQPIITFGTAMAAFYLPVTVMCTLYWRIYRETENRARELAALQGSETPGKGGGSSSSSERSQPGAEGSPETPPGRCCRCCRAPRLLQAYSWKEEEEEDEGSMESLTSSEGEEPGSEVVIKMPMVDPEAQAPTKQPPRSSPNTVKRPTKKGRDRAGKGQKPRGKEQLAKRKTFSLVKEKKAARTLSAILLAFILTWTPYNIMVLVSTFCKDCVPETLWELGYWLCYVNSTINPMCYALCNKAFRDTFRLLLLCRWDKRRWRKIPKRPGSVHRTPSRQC
Method in brief: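 Compounds were tested at 15 concentrations in three independent runs. Dye-loaded CHRM1-CHO cells were exposed 5 min at room temperature before stimulation by acetylcholine added at 50nM. Intracellular calcium was read kinetically on FDSS for 3 min.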

[20] = target: Muscarinic acetylcholine receptor M1 (Homo sapiens) (UniProt P11229); assay: Cholinergic receptor muscarinic 1 (CHRM1) small molecule agonists, cell-based qHTS assay (AID 1963589); also: nearly all actives have a fitted effect of over 35% in size
Method in brief: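 Homogeneous fluorescence calcium flux, agonist mode. Human M1-expressing CHO cells; compound dosed at 15 concentrations, three independent runs; signal sampled every 1 sec.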

Measured: Potency

Cc1ccccc1C(OCCN(C)C)c1ccccc1 (stereo not given)
inactive: [1] | [2] | [3] | [4] | [5] | [6] | [7] | [8] | [9] | [10]

Cc1cn([C@H]2C=C[C@@H](CO)O2)c(=O)[nH]c1=O
inactive: [1] | [2] | [3] | [11] | [5] | [6] | [12] | [7] | [8] | [13] | [14] | [9] | [10]

Cc1ccccc1Cl
inactive: [1] | [2] | [3] | [11] | [4] | [15] | [6] | [12] | [16] | [17] | [18] | [19] | [7] | [8] | [14] | [9] | [10]

O=C(O)CCCCCCCC(=O)O
inactive: [1] | [2] | [3] | [11] | [15] | [5] | [6] | [12] | [17] | [18] | [19] | [20] | [7] | [8] | [13] | [14] | [9] | [10]

Cc1ccc(S(=O)(=O)O)cc1
inactive: [1] | [2] | [3] | [11] | [5] | [12] | [17] | [18] | [20] | [7] | [8] | [13] | [14] | [9] | [10]

OC(Cn1cncn1)(Cn1cncn1)c1ccc(F)cc1F
inactive: [1] | [2] | [3] | [11] | [15] | [5] | [6] | [12] | [16] | [7] | [13] | [14] | [10]

Cc1ccc(C)c(S(=O)(=O)O)c1
inactive: [1] | [2] | [11] | [4] | [15] | [5] | [6] | [12] | [16] | [17] | [18] | [19] | [20] | [7] | [8] | [13] | [14] | [9] | [10]
